Measured values from ChEMBL document CHEMBL4513216, “Probing the Open Global Health Chemical Diversity Library for Multistage-Active Starting Points for Next-Generation Antimalarials” (ACS Infect Dis, 2020).
The whole screen tested about 65,000 compounds, of which about 2,100 (3.2%) showed an effect of 50% or more. The median lay at about -52%. The entries come from a sample that favours strong results as a whole.

These molecules were tested on Plasmodium falciparum (assay: Screen against P. falciparum Asexual Blood Stage (ABS), at 5uM). Conditions: tested at 5 uM.
Assay type: functional, Dd2
With `CN1CCc2nc(C3CCCN(C(=O)CC(C)(C)C)C3)ncc2C1` (stereo unspecified) the INHIBITION was -102%.
`O=C(Cc1ccsc1)N1CCCC(c2n[nH]c3ncccc23)C1` (stereo unspecified) gave an INHIBITION of -37.1%.
`O=C(Cc1ccccc1Cl)NCCN1CCC(c2cccs2)CC1` showed an INHIBITION of 63.6%.
`CC(C)[C@@H](N)C(=O)NCc1cccnc1N1CCc2ccccc2C1` gave an INHIBITION of 29%.
For `CCN1CCc2nc(N3CCOCC3)nc(NC(C)C)c2C1`, the INHIBITION was 16.7%.
`Cn1cnnc1C1CCN(C(=O)c2cc3c(s2)CCCC3)CC1` was tested, and the INHIBITION was -21.6%.
`COc1ccc(CNCC2CC2)cc1F` gave an INHIBITION of -75.5%.
In the case of `Cn1ccnc1CN1CCC(F)(F)C2(CCN(c3cccnc3)C2)C1` (stereo unspecified), the INHIBITION is reported as 60.4%.
Work on `CN(C)Cc1cccc(-c2cccnc2C(=O)NCc2cn(C)cn2)c1` yielded an INHIBITION of -167%.
With `COc1cc(C(=O)N2CC3(CCNCC3)c3cc(Cl)ccc32)ccn1` the INHIBITION was 65.4%.
For `CN(CC1CCCCC1)C(=O)c1ccc(-n2ncc(C#N)c2N)cc1`, the INHIBITION was -48.5%.
`Cc1ccc(CN(Cc2cccnc2)C2CC(C)(C)NC(C)(C)C2)s1` gave an INHIBITION of 69.6%.
For `COCC(=O)N1CCC(C(=O)c2cc(C)cnc2N)CC1`, the INHIBITION was -65.6%.
`CCOCc1cnc2n1CCN(C(=O)c1cn(C)c3ccccc13)C2C` (stereo unspecified) gave an INHIBITION of -9.29%.
With `COc1ccc(CN(Cc2cncn2C)CC2CCCO2)c(OC)c1` (stereo unspecified) the INHIBITION was -22.7%.
With `Cc1ncnc2c1CCN(C(=O)N(C)C)CC2` the INHIBITION was -100%.
For `CN(C)C(=O)N1C[C@H]2CC[C@@H](C1)N(C/C=C/c1ccc(F)cc1)C2`, the INHIBITION was 57.8%.
Molecule `N#Cc1cccc(OCCN2CCCC2C(=O)NC2CC2)c1` (stereo unspecified) has an INHIBITION of -14.2%.
`CNC(=O)c1nc(CN2CCOC(CCCC(C)C)C2)no1` (stereo unspecified) showed an INHIBITION of -32%.
Molecule `CC(=O)N1CCC(c2nc3ccc(-c4cccc(F)c4)cn3n2)CC1` has an INHIBITION of -83.5%.
With `N#CC1(C(=O)N2CCOC(c3ccc(Cl)cc3)C2)CCCC1` (stereo unspecified) the INHIBITION was -11.4%.
`O=C(COC[C@]12COC[C@H]1CN(C1CCC1)C2)N1CCCC1` showed an INHIBITION of -115%.
With `Cn1ccnc1CN1CCC2(CC(=O)N(c3ccsc3)C2)C1` (stereo unspecified) the INHIBITION was -95.1%.
`Cc1ccc(S(=O)(=O)N2C[C@H]3C[C@H](NC(=O)c4ccccn4)[C@H]3C2)cc1` gave an INHIBITION of -55.2%.
With `Cn1ccnc1CN1CCCN(C(=O)COC2CCCCC2)CC1` the INHIBITION was -46.8%.
`CN1CC[C@]2(CN(CC3CCOC3)C[C@H]2c2ccccc2)C1=O` (stereo partly specified) gave an INHIBITION of -65.9%.
`CNc1cc2c(nn1)CCN(C(=O)c1ccc3c(c1)OCO3)C2` showed an INHIBITION of -135%.
For `COCCN(CC1CCCN(C2Cc3ccccc3C2)C1)C(=O)CO` (stereo unspecified), the INHIBITION was 59.9%.
`CC1=C[C@@H](CC#N)[C@H](C(C)C)C[C@H]1CC(=O)N1CCN(C)CC1` was tested, and the INHIBITION was 44.5%.
`c1cc(CNCc2ccnc(N3CCOCC3)c2)c2c(c1)OCO2` gave an INHIBITION of -31.4%.
In the case of `CN1CCC(NCC2(O)CCCN(Cc3ccccc3F)C2=O)CC1` (stereo unspecified), the INHIBITION is reported as 7.93%.
`Cc1cc2n(n1)CC(CNCc1ccc(Oc3ccccc3)nc1)CN2` (stereo unspecified) showed an INHIBITION of 58.9%.
For `Cc1ccc(N2CCC3(CCCN(C(=O)c4cccnc4)C3)C2)nn1` (stereo unspecified), the INHIBITION was -0.21%.
Work on `CC(=O)N1CCN(c2nc(C(F)(F)F)nc3sc(C)c(C)c23)CC1` yielded an INHIBITION of -30.4%.
`COc1cccc([C@H]2CN(C(=O)c3ccccc3)[C@@H]3CCCN[C@H]23)c1` gave an INHIBITION of 56.5%.
`CN(C)c1nc(N)nc(CN2CCCC(c3ccccc3)CC2)n1` (stereo unspecified) was tested, and the INHIBITION was 54%.
For `CCc1nc(CC(=O)N2CCn3c(C)nnc3C2)cs1`, the INHIBITION was -18.3%.
With `CNC(=O)NC(=O)CN1CCC(c2cccc(F)c2)C1` (stereo unspecified) the INHIBITION was -92.5%.
`COc1ccc(CN2CCC(O)(CN3CCCCC3)C2)c(C)c1` (stereo unspecified) showed an INHIBITION of 67.6%.
With `Cn1cc(C(NCc2ccc(F)cc2)c2cccc(F)c2)cn1` (stereo unspecified) the INHIBITION was 13.6%.
For `Fc1cccc(CN2CCOC3(COCCN(CC4CC4)C3)C2)c1` (stereo unspecified), the INHIBITION was 63.4%.
`O=C1CC2(CCN(CC3CCOC3)CC2)c2ccccc2N1CC1CC1` (stereo unspecified) gave an INHIBITION of 12.4%.
`CN(C)C1(CNC(=O)Cc2ccc(F)cc2)CCOCC1` gave an INHIBITION of 0.427%.
`CCC(=O)N(C)C1CCN(Cc2ncc(C)c(OC)c2C)CC1` was tested, and the INHIBITION was -102%.
Molecule `CCN1CCN(C)C(=O)C12CCN(Cc1ccsc1)CC2` has an INHIBITION of -35.5%.
For `COc1ccc(N2CCN(CC(O)c3cc(C)ccc3C)CC2)cc1` (stereo unspecified), the INHIBITION was 31.4%.
With `O=C(CCc1ccc(-n2cnnn2)cc1)Nc1ccncc1` the INHIBITION was -12.1%.
In the case of `Nc1ncc(-c2ccc(C(F)(F)F)cc2)c(C2CCCNC2)n1` (stereo unspecified), the INHIBITION is reported as 70.9%.
With `CCOC1COC2(CCN(C(=O)c3cccc(C)n3)CC2)C1` (stereo unspecified) the INHIBITION was -46%.
With `Cc1ccc(C(=O)N2CCCCC2CN(C)C)cc1` (stereo unspecified) the INHIBITION was -58.9%.
`CN(C)C(=O)C1(Oc2ccc(Cl)cc2)CCNCC1` was tested, and the INHIBITION was 49.2%.
